# Measurements reported in publication PMC7862700, “An all-to-all approach to the identification of sequence-specific readers for epigenetic DNA modifications on cytosine”.
# Experiments:
# Assay in all cases: DAPPL (digital affinity profiling via proximity ligation, sequencing); 10 mM Tris-HCl pH 7.5, 50 mM NaCl, 1 mM DTT, 4% glycerol, room temperature, 30 min; GST-TFs on glutathione beads, 16-mer random dsDNA library, 0.1% formaldehyde crosslink after washing; high values mean tight binding
# FEV = target: T1, FEV (Homo sapiens, UniProt Q99581 1-238); conditions: protein: recombinant; tags: N-terminal GST; dsDNA, one strand shown
# T1 sequence: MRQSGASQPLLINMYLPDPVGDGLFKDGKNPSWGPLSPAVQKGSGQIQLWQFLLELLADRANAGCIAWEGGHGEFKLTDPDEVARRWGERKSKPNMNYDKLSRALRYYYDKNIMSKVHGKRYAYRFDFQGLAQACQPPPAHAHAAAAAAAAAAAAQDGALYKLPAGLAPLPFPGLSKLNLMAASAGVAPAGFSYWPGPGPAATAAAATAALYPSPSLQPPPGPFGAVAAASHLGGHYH
# How it was run: (§1)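 Sequencing on an Illumina NextSeq500 followed washing, crosslinking with 0.1% formaldehyde, proximity ligation (BsaI/T4 ligase, 1 h, 37 °C) and PCR amplification of pools that had been incubated for 30 min at room temperature with 200 nmole of a random double-stranded 16-mer DNA library in Tris/NaCl/DTT/glycerol buffer. Each pool held DNA-barcoded human transcription factors, expressed in yeast as GST fusions and captured on glutathione beads, plus a tag-only sample. Binding signal is a hexamer's read frequency for a factor divided by its frequency in the tag-only sample.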
# ETV5 = ETV5 (Homo sapiens, UniProt P41161 1-510); conditions: protein: recombinant; tags: N-terminal GST; dsDNA, one strand shown
# How it was run: as §1
# HSF1 = HSF1 (Homo sapiens, UniProt Q00613 1-529); conditions: protein: recombinant; tags: N-terminal GST; chain copies: 3; dsDNA, one strand shown
# How it was run: as §1
# SPIC = target: T2, SPIC (Homo sapiens, UniProt Q8N5J4 1-248); conditions: protein: recombinant; tags: N-terminal GST; dsDNA, one strand shown
# T2 sequence: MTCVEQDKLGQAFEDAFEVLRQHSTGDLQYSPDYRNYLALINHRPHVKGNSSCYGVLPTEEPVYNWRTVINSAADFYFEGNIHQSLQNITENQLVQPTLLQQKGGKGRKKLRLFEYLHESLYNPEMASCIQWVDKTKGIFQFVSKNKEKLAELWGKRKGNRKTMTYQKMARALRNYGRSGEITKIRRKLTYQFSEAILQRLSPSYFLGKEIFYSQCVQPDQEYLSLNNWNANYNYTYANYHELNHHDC
# How it was run: as §1
# ELF4 = ELF4 (Homo sapiens, UniProt Q99607 1-663); conditions: protein: recombinant; tags: N-terminal GST; dsDNA, one strand shown
# How it was run: as §1
# ELK4 = target: T3, ELK4 (Homo sapiens, UniProt P28324-2 1-405); conditions: protein: recombinant; tags: N-terminal GST; dsDNA, one strand shown
# T3 sequence: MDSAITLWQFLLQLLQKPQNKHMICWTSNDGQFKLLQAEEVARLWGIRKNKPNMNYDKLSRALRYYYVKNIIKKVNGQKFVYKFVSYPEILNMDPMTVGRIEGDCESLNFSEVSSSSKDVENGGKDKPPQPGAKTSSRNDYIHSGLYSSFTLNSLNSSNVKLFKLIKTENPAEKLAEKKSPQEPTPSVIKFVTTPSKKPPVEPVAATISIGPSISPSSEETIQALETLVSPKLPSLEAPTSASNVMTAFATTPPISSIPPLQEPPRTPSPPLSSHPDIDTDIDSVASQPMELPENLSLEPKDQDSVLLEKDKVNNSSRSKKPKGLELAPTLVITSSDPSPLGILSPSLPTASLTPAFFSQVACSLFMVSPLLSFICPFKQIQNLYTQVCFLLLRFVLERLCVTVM
# How it was run: as §1
# ETV2 = target: T4, ETV2 (Homo sapiens, UniProt O00321 1-342); conditions: protein: recombinant; tags: N-terminal GST; dsDNA, one strand shown
# T4 sequence: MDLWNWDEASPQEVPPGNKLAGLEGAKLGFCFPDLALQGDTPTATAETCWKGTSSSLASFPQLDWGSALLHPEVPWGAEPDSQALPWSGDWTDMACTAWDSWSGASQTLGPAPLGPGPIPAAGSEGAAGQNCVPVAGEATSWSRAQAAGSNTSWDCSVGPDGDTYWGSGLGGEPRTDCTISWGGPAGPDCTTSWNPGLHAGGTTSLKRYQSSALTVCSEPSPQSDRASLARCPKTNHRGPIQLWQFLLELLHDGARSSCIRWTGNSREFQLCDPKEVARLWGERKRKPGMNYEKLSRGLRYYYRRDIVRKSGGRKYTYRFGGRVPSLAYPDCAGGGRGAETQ
# How it was run: as §1
# ELF3 = target: T5, ELF3 (Homo sapiens, UniProt P78545 1-371); conditions: protein: recombinant; tags: N-terminal GST; dsDNA, one strand shown
# T5 sequence: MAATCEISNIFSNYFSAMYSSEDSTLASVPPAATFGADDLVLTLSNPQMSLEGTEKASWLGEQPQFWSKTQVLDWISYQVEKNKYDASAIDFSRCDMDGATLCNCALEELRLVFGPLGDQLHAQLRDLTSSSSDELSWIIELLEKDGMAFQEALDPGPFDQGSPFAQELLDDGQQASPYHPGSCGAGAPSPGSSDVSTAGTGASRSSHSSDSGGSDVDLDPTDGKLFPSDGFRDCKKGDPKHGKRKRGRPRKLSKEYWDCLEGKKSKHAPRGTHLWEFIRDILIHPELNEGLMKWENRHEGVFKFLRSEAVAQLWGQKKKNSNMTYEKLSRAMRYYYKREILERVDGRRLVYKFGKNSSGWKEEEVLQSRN
# How it was run: as §1
# CRX = CRX (Homo sapiens, UniProt O43186 1-299); conditions: protein: recombinant; tags: N-terminal GST; dsDNA, one strand shown
# How it was run: as §1
# ETV1 = ETV1 (Homo sapiens, UniProt P50549 1-477); conditions: protein: recombinant; tags: N-terminal GST; dsDNA, one strand shown
# How it was run: as §1
# Sequence of ETV1 (P50549 whole entry): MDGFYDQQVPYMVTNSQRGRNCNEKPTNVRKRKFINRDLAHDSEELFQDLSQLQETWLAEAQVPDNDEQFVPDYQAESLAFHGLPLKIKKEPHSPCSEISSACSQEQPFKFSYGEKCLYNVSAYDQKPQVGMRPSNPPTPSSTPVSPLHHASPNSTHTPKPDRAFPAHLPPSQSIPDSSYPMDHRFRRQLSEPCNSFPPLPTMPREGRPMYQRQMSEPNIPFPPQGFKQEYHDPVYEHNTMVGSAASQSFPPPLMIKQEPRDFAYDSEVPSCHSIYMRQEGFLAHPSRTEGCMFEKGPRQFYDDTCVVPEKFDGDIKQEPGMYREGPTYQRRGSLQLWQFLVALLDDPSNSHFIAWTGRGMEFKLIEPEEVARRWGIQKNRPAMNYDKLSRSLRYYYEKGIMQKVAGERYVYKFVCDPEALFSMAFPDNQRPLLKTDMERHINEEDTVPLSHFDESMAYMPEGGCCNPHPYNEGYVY
# Sequence of CRX (O43186 whole entry): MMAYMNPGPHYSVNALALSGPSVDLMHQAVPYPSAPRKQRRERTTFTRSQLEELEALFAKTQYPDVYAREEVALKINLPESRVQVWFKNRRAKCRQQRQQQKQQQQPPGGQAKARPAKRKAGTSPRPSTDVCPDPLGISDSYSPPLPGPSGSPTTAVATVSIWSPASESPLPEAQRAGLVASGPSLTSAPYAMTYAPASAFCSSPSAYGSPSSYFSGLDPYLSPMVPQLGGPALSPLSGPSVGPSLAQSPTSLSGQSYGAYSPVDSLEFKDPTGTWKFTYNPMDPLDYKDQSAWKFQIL
# Sequence of ELF4 (Q99607 whole entry): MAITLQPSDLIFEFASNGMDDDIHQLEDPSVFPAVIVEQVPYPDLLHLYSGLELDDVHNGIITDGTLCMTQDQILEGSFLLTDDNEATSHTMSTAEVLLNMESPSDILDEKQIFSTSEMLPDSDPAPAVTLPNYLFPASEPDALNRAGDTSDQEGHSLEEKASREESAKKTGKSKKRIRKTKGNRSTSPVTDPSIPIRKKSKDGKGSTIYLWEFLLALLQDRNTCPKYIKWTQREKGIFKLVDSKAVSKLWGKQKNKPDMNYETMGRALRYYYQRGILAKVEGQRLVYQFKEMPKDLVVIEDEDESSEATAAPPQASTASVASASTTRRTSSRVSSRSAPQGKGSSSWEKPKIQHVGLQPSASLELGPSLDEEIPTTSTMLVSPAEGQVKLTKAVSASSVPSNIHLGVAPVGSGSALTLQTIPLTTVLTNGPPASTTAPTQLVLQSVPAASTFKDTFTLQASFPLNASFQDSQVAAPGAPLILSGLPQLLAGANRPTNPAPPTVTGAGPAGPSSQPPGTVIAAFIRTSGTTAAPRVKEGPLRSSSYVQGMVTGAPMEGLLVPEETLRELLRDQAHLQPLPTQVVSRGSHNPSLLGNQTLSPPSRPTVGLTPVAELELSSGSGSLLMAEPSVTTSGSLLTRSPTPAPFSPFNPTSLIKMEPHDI
# Sequence of HSF1 (Q00613 whole entry): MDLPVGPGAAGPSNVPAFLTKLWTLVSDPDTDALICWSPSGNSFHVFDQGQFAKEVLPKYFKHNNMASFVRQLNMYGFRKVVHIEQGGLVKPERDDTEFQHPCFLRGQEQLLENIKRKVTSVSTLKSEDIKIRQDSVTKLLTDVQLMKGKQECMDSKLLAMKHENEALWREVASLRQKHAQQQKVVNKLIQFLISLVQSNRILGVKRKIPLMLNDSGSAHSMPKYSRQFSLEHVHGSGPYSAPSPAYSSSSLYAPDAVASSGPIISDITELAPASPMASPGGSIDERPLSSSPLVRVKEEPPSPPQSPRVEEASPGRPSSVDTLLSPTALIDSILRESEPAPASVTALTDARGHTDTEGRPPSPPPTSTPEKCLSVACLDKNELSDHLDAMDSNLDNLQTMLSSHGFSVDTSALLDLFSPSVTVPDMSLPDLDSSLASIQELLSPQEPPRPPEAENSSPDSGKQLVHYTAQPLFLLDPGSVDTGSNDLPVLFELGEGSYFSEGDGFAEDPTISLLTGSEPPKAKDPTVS
# Sequence of ETV5 (P41161 whole entry): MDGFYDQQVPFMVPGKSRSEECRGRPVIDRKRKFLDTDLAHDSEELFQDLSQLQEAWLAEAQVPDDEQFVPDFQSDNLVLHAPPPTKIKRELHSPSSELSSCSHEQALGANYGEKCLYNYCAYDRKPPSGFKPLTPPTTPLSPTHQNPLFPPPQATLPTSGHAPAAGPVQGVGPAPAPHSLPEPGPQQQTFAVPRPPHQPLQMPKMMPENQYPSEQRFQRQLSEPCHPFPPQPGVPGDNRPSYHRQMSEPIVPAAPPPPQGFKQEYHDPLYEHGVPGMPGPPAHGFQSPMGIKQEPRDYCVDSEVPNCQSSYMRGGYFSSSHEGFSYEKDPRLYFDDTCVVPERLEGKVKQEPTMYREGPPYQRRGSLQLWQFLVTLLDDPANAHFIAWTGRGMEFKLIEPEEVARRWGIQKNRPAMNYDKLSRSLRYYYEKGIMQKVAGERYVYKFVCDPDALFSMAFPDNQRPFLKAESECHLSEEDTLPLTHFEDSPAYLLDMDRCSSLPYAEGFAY
sequence,measurement,setting,value
AATAAA,binding signal,FEV,"1.22 fold enrichment (6-mer frequency, TF over GST control)"
same,binding signal,ETV5,"1.31 fold enrichment (6-mer frequency, TF over GST control)"
same,binding signal,HSF1,"1.42 fold enrichment (6-mer frequency, TF over GST control)"
same,binding signal,SPIC,"1.26 fold enrichment (6-mer frequency, TF over GST control)"
same,binding signal,ELF4,"1.29 fold enrichment (6-mer frequency, TF over GST control)"
same,binding signal,ELK4,"1.28 fold enrichment (6-mer frequency, TF over GST control)"
same,binding signal,ETV2,"1.21 fold enrichment (6-mer frequency, TF over GST control)"
same,binding signal,ELF3,"1.31 fold enrichment (6-mer frequency, TF over GST control)"
same,binding signal,CRX,"1.57 fold enrichment (6-mer frequency, TF over GST control)"
same,binding signal,ETV1,"1.23 fold enrichment (6-mer frequency, TF over GST control)"
TACAGA,binding signal,FEV,"1.13 fold enrichment (6-mer frequency, TF over GST control)"
same,binding signal,ETV5,"1.12 fold enrichment (6-mer frequency, TF over GST control)"
same,binding signal,HSF1,"1.28 fold enrichment (6-mer frequency, TF over GST control)"
same,binding signal,SPIC,"1.25 fold enrichment (6-mer frequency, TF over GST control)"
same,binding signal,ELF4,"1.13 fold enrichment (6-mer frequency, TF over GST control)"
same,binding signal,ELK4,"1.1 fold enrichment (6-mer frequency, TF over GST control)"
same,binding signal,ETV2,"1.25 fold enrichment (6-mer frequency, TF over GST control)"
same,binding signal,ELF3,"1.11 fold enrichment (6-mer frequency, TF over GST control)"
same,binding signal,CRX,"1.25 fold enrichment (6-mer frequency, TF over GST control)"
same,binding signal,ETV1,"1.16 fold enrichment (6-mer frequency, TF over GST control)"
GCTCCG,binding signal,FEV,"1.42 fold enrichment (6-mer frequency, TF over GST control)"
same,binding signal,ETV5,"1.33 fold enrichment (6-mer frequency, TF over GST control)"
same,binding signal,HSF1,"1.2 fold enrichment (6-mer frequency, TF over GST control)"
same,binding signal,SPIC,"1.54 fold enrichment (6-mer frequency, TF over GST control)"
same,binding signal,ELF4,"1.39 fold enrichment (6-mer frequency, TF over GST control)"
same,binding signal,ELK4,"1.33 fold enrichment (6-mer frequency, TF over GST control)"
same,binding signal,ETV2,"1.32 fold enrichment (6-mer frequency, TF over GST control)"
same,binding signal,ELF3,"1.32 fold enrichment (6-mer frequency, TF over GST control)"
same,binding signal,CRX,"1.07 fold enrichment (6-mer frequency, TF over GST control)"
same,binding signal,ETV1,"1.27 fold enrichment (6-mer frequency, TF over GST control)"
TTCGAC,binding signal,FEV,"1.5 fold enrichment (6-mer frequency, TF over GST control)"
same,binding signal,ETV5,"1.46 fold enrichment (6-mer frequency, TF over GST control)"
same,binding signal,HSF1,"1.75 fold enrichment (6-mer frequency, TF over GST control)"
same,binding signal,SPIC,"1.35 fold enrichment (6-mer frequency, TF over GST control)"
same,binding signal,ELF4,"1.63 fold enrichment (6-mer frequency, TF over GST control)"
same,binding signal,ELK4,"1.43 fold enrichment (6-mer frequency, TF over GST control)"
same,binding signal,ETV2,"1.35 fold enrichment (6-mer frequency, TF over GST control)"
same,binding signal,ELF3,"1.46 fold enrichment (6-mer frequency, TF over GST control)"
same,binding signal,CRX,"1.44 fold enrichment (6-mer frequency, TF over GST control)"
same,binding signal,ETV1,"1.44 fold enrichment (6-mer frequency, TF over GST control)"
CACAAG,binding signal,FEV,"1.08 fold enrichment (6-mer frequency, TF over GST control)"
same,binding signal,ETV5,"1.13 fold enrichment (6-mer frequency, TF over GST control)"
same,binding signal,HSF1,"1.06 fold enrichment (6-mer frequency, TF over GST control)"
same,binding signal,SPIC,"1.09 fold enrichment (6-mer frequency, TF over GST control)"
same,binding signal,ELF4,"1.2 fold enrichment (6-mer frequency, TF over GST control)"
same,binding signal,ELK4,"1.07 fold enrichment (6-mer frequency, TF over GST control)"
same,binding signal,ETV2,"1.11 fold enrichment (6-mer frequency, TF over GST control)"
same,binding signal,ELF3,"1.17 fold enrichment (6-mer frequency, TF over GST control)"
same,binding signal,CRX,"1.01 fold enrichment (6-mer frequency, TF over GST control)"
same,binding signal,ETV1,"1.18 fold enrichment (6-mer frequency, TF over GST control)"
TCCTGC,binding signal,FEV,"1.62 fold enrichment (6-mer frequency, TF over GST control)"
same,binding signal,ETV5,"1.83 fold enrichment (6-mer frequency, TF over GST control)"
same,binding signal,HSF1,"1.25 fold enrichment (6-mer frequency, TF over GST control)"
same,binding signal,SPIC,"1.68 fold enrichment (6-mer frequency, TF over GST control)"
same,binding signal,ELF4,"1.56 fold enrichment (6-mer frequency, TF over GST control)"
same,binding signal,ELK4,"1.36 fold enrichment (6-mer frequency, TF over GST control)"
same,binding signal,ETV2,"1.49 fold enrichment (6-mer frequency, TF over GST control)"
same,binding signal,ELF3,"1.75 fold enrichment (6-mer frequency, TF over GST control)"
same,binding signal,CRX,"1.26 fold enrichment (6-mer frequency, TF over GST control)"
same,binding signal,ETV1,"1.6 fold enrichment (6-mer frequency, TF over GST control)"
ATTATA,binding signal,FEV,"1.32 fold enrichment (6-mer frequency, TF over GST control)"
same,binding signal,ETV5,"1.29 fold enrichment (6-mer frequency, TF over GST control)"
same,binding signal,HSF1,"2.05 fold enrichment (6-mer frequency, TF over GST control)"
same,binding signal,SPIC,"1.36 fold enrichment (6-mer frequency, TF over GST control)"
same,binding signal,ELF4,"1.24 fold enrichment (6-mer frequency, TF over GST control)"
same,binding signal,ELK4,"1.29 fold enrichment (6-mer frequency, TF over GST control)"
same,binding signal,ETV2,"1.42 fold enrichment (6-mer frequency, TF over GST control)"
same,binding signal,ELF3,"1.39 fold enrichment (6-mer frequency, TF over GST control)"
same,binding signal,CRX,"3.2 fold enrichment (6-mer frequency, TF over GST control)"
same,binding signal,ETV1,"1.3 fold enrichment (6-mer frequency, TF over GST control)"
